According to ChEMBL document CHEMBL1201862, “PubChem BioAssay data set” (2004):

Species on record: Homo sapiens
Experiment: Quantitative High-Throughput Screen for Compounds Blocking the Interaction Between CBF-beta and RUNX1 for the Treatment of Acute Myeloid Leukemia: Summary. [Related pubchem assays (depositor defined):AID1477, AID504370, AID504374, AID504375]; call rule not given here
Assay type: functional

Potency, active:
CN1CCCN(C(=O)/C=C/c2ccc(Cl)cc2Cl)CC1 0.126 µM, NNc1nc2cccnc2n(CCNc2ncc(C(F)(F)F)cc2Cl)c1=O 0.126 µM, c1coc(-c2ccnc3ncnn23)c1 0.1 µM, O=C1C2C3C=CC(C4CC34)C2C(=O)N1/N=C/c1cccs1 (stereo not given) 0.112 µM, CCOc1ccc(CN(C)CC(=O)Nc2cc(C)c(C)cc2[N+](=O)[O-])cc1.CN(C)C=O 0.141 µM, N[C@@H](CCCCNC(=O)CCCC[C@@H]1SC[C@H]2NC(=O)N[C@H]12)C(=O)O 0.398 µM, COC(=O)c1ccc(C)c(-n2c(C)cc(C=O)c2C)c1 0.112 µM, COC(=O)c1ccc(N=NNc2ccc(C(=O)OC)cc2)cc1 0.112 µM, COc1cc([N+](=O)[O-])cc(/C=N/NC(=O)c2ccc(C)nc2)c1O 0.141 µM, O=C(O)c1cccc(NC(=S)N/N=C/c2cccc(O)c2)c1 0.141 µM
